ALR H2O2 inh: human ALR oxidase inhibition via reduced H2O2; purified ALR, DTT oxidation, H2O2 HRP-luminol luminescence; inhibition, % (no concentration beside the values); 3.8% of 290,000 active;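 active = mean replicate inhibition above about 79%, with every replicate also reaching it, limit read from the data; inconclusive = only one of the two criteria met; inactive = mean below limit and not every replicate reaching it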
Target sequence (P55789 whole entry, looked up): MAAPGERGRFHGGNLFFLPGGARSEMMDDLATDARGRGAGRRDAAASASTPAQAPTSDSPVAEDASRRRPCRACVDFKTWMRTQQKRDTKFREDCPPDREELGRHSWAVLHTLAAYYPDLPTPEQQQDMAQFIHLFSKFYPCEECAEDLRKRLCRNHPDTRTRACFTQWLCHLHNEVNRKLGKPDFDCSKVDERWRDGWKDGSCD
GC-B act: GC-B (human) receptor activation; P20594; AID 1920062; activation, % at 10 µM; 0.11% of 370,000 active; HEK293-GC-B cells, CNP EC30, cGMP TR-FRET; 0% at EC30 CNP, 100% saturating CNP;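 active = activation at 10 µM reaching about 35% in either raw or pattern-adjusted values, limit read from the data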
HDAC3 inh: inhibitors of human histone deacetylase 3 | O15379 | inhibition, % at 8.3 µM | AID 2718 | recombinant HDAC3, fluorogenic peptide/trypsin coupled, fluorescence | 0.15% of 320,000 active; in the data active = inhibition above about 26%, passing the limit was not always enough; inconclusive = no clear call, values can overlap the other calls
Target sequence (O15379 whole entry, looked up): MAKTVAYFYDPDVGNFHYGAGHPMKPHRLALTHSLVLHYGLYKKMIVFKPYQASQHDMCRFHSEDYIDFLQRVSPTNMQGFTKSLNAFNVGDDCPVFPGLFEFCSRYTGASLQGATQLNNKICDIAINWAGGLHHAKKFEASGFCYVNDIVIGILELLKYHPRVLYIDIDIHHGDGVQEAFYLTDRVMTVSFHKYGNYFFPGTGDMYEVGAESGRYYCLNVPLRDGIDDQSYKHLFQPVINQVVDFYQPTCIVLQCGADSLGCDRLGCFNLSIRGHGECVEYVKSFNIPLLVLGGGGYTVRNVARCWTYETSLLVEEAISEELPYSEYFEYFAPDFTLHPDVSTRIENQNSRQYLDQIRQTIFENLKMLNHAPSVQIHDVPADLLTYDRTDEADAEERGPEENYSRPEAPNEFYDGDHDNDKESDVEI
GC-A act: GC-A (human) enzyme activation | activation, % at 10 µM | HEK293 GC-A cells, cGMP TR-FRET, EC30 ANP; 0% at EC30 ANP, 100% saturating ANP | P16066 | AID 1671463 | 0.14% of 370,000 active; in the data active = activation above about 40%
Large screens that a line does not name were inactive. The full list was thinned out, with hits kept by preference.

COc1ccc(NCc2ccc3c(c2)OCO3)cc1Cl	ALR H2O2 inh 96.7 (no result: GC-B act, GC-A act)
CCOc1ccc(C(c2nnnn2C(C)(C)C)N2CCN(C(=O)c3ccco3)CC2)cc1 (centres undefined)	none
Cc1ccc2nc(-c3ccccn3)c(N)n2c1	none (no result: ALR H2O2 inh, HDAC3 inh)
COc1cccc(-n2c(SCC(=O)Nc3cc(C)on3)nc3c([nH]c4ccccc43)c2=O)c1	HDAC3 inh inconclusive, GC-A act 79.6 (no result: ALR H2O2 inh)
COc1ccc(NC(=O)CSc2sc3c(O)cc(=O)[nH]c3c2C#N)c(OC)c1	none
COc1ccc(C)cc1NCc1cccc(OC)c1OC	none
Cc1cccc(C)c1-n1c(SCC(=O)N2CC(=O)Nc3ccccc32)nc2ccccc2c1=O	none
COCc1ccc(CN2CCC(n3nccc3NC(=O)CCOc3ccccc3)CC2)o1	none
Nc1nc(Nc2cccc(Cl)c2)n[nH]1	none
Cc1ccc(N/N=C(\C#N)C(=N)N2CCCCCC2)cc1	none
O=[N+]([O-])c1cccc(CN2C[C@@]34C=C[C@@H](C[C@@H]3S2(=O)=O)O4)c1	ALR H2O2 inh 96
COc1ccc(Nc2c(-c3ccco3)nc3ccc(C)cn23)cc1	GC-B act 35.6
COc1ccc(Cl)cc1NC(=O)CSc1sc2c(O)cc(=O)[nH]c2c1C#N	ALR H2O2 inh 98.6
Cc1ccc(Cn2c(SCc3cccnc3)nc3c2c(=O)n(C)c(=O)n3C)cc1	none (no result: HDAC3 inh)
COc1cc2nc(NC(=O)c3ccccc3)sc(=O)c2cc1OC	none (no result: ALR H2O2 inh, HDAC3 inh)
Cc1cc(Nc2ccccc2C(=O)O)n(-c2cccc(Cl)c2)n1	ALR H2O2 inh 98
COc1ccc(OC)c(NC(=O)CN(c2ccc(C(C)C)cc2)S(=O)(=O)c2c(C)noc2C)c1	ALR H2O2 inh 95
Cc1ccc(Cn2c(=N)c(C(=O)NCc3ccco3)cc3c(=O)n4ccccc4nc32)cc1	GC-A act 53
O=C(Nc1ccc2c(c1)CCC2)c1ccccc1	ALR H2O2 inh 93
c1ccc2c(c1)CSc1ccccc1N2	ALR H2O2 inh 98
C=CCn1c(C(C)NC(=O)c2ccc(C)cc2)n[nH]c1=S (centres undefined)	ALR H2O2 inh 95.4
CC(=O)Nc1ccc(-c2csc(N/N=C(/C)c3ccccc3)n2)cc1	ALR H2O2 inh 99
COc1ccc(N2CCN(C3CC(=O)N(Cc4ccccc4)C3=O)CC2)cc1 (centres undefined)	ALR H2O2 inh 92
CCc1sc(C(=O)Nc2ncccc2C)cc1C	none
Cc1ccc(CCC(=O)Nc2ccc(C#N)cc2)o1	none
O=C(CSc1n[nH]c(=O)n1C1CC1)Nc1ccc(F)c(Cl)c1	none
CC(NC(=O)C(=O)N1CCCCC1)C(c1cccs1)N1CCN(c2ccc(F)cc2)CC1 (centres undefined)	ALR H2O2 inh 98
COC(=O)Cc1nnn2c1CC(OC)c1ccccc1-2 (centres undefined)	none (no result: ALR H2O2 inh, HDAC3 inh)
Cc1cc(Br)ccc1NCc1ccccn1	ALR H2O2 inh 98
[O-]c1c[n+](-c2ccc(-[n+]3cc([O-])on3)cc2)no1	ALR H2O2 inh 98
O=C(Nc1ccccc1N1CCCCC1)c1ccc(Cl)cc1	none
O=C(c1ccccc1-c1ncc[nH]1)N1CCCC(Nc2ccc(F)cc2)C1 (centres undefined)	ALR H2O2 inh 99
Cn1sc(NC(=O)c2ccc(Cl)cc2)nc1=O	ALR H2O2 inh 97
O=C(COC(=O)CN1C(=O)C2CC=CCC2C1=O)Nc1cccc([N+](=O)[O-])c1 (centres undefined)	none (no result: ALR H2O2 inh, HDAC3 inh)
O=C(COC(=O)c1ccc(O)cc1)NCCCc1ccccc1	none (no result: ALR H2O2 inh, HDAC3 inh)
COc1cccc(/C=C2/C(=O)NN(c3ccc(C)c(C)c3)C2=O)c1	ALR H2O2 inh 99
Cc1cccn2c(=O)c(C=O)c(Cl)nc12	ALR H2O2 inh 98.0
Cc1ccc(-c2n[nH]c(=S)n2/N=C/c2ccc(C(=O)O)cc2)cc1	ALR H2O2 inh 89.9
CN(C)[C@H]1CCN(c2ccc3c(c2)O[C@@H]2CCN(C2)S3(=O)=O)C1	none (no result: ALR H2O2 inh, HDAC3 inh)
CC(=O)Nc1ccc(-c2csc(NNC(=O)c3ccccc3)n2)cc1	ALR H2O2 inh 100
COc1ccc(S(=O)(=O)n2nc(OC(=O)c3ccncc3)cc2N)cc1	none
CC1CCCC(C)N1/N=C/c1ccc(O)cc1 (centres undefined)	ALR H2O2 inh 94
Cc1ccccc1NC(=O)Nc1nc(C(N)Cc2ccccc2)cs1 (centres undefined)	none (no result: ALR H2O2 inh, HDAC3 inh)
CCn1nc(C)c(CNC(=O)Nc2ccccc2C(=O)OC)c1C	ALR H2O2 inh 96
Cc1ccc(S(=O)(=O)N2CCOCC2)cc1C(=O)OCC(=O)Nc1ccc(Cl)cn1	none (no result: ALR H2O2 inh, HDAC3 inh)
CCCOC(c1ccccc1)(c1ccc(C(F)(F)F)cc1)C(Oc1nc(C)cc(C)n1)C(=O)O (centres undefined)	ALR H2O2 inh 96
CN(C)CCNc1ncnc2c1ncn2[C@H]1CN(Cc2ccc3c(c2)OCO3)C[C@@H](CO)O1	none (no result: ALR H2O2 inh, HDAC3 inh)
Cn1c(N)c(C(=O)CSc2nnc(C3CC3)n2N)c(=O)n(C)c1=O	none
COC(=O)c1cccc(-n2sc3ccccc3c2=O)c1	HDAC3 inh 67
CC(C)(C)OC(=O)C[C@H]1C/C=C\C[C@@H](CC(=O)NCCO)C(=O)N[C@H](C(C)(C)C)COC1=O	none (no result: ALR H2O2 inh, HDAC3 inh)
O=C(O)CCC(=O)Nc1ccc(N2CCCCCC2)cc1	ALR H2O2 inh 99
Cn1c(-c2sc3ccccc3c2Cl)n[nH]c1=S	ALR H2O2 inh 97
COC(=O)c1cc(-c2ccc(OC)cc2)on1	none
CCOC(=O)N1CCN(C(=O)CSCc2ccccc2Cl)CC1	ALR H2O2 inh 99.0
CC(=O)c1c(C)n(-c2cccc(Cl)c2)c2ccc(O)cc12	GC-A act 65.8
CCc1ccccc1NC(=S)N(Cc1ccc(OC)cc1)CC1CCC(C(=O)O)CC1 (centres undefined)	none
C[C@@H]1O[C@@H](O[C@@H]2C(=O)c3c(O)cc(O)cc3O[C@H]2c2ccc(O)c(O)c2)[C@H](O)[C@H](O)[C@H]1O	ALR H2O2 inh 98.9
COC(=O)c1ccc(-c2noc(CN3CCCCC3c3nccn3C)n2)cc1 (centres undefined)	none
COc1cc(/C=C/C(=O)OCC(=O)NC(=O)NC(C)(C)C)ccc1O	ALR H2O2 inh 99
CCCCN(C=O)c1c(CC)nc2c(OCc3ccc(Cl)cc3Cl)cccn12	none (no result: ALR H2O2 inh, HDAC3 inh)
COc1cc(N)c2ncsc2c1	none (no result: ALR H2O2 inh, HDAC3 inh)
COC(=O)c1ccccc1NS(=O)(=O)c1ccc(Cl)nc1	none
O=S1(=O)[C@H]2C[C@@H]3C=C[C@]2(CN1Cc1ccc(C(F)(F)F)cc1)O3	none
CCC(/C=C1\Sc2ccc(OC)cc2N1CCO)=C\c1sc2ccc(OC)cc2[n+]1CCO	HDAC3 inh inconclusive
COc1ccccc1C(=O)N1c2ccccc2Sc2ccccc21	none
CNC(=O)CSc1nnc(-c2ccccc2)n1C	none (no result: HDAC3 inh)
CN(Cc1cn[nH]c1-c1cc2ccccc2o1)CC1CCOCC1	none (no result: ALR H2O2 inh)
COc1ccc(-c2ccc(SCC(=O)Nc3cccc(C(C)=O)c3)nn2)cc1OC	ALR H2O2 inh 85.4
N#CCCn1c(=S)[nH]c2ccccc21	none

Bioassay records (PubChem BioAssay)
